Test [1] in a line: qHTS assay to identify small molecule antagonists of the vitamin D receptor (VDR) signaling pathway - cell viability counter screen (AID 743225). Also: nearly all actives have a fitted effect of over 50% in size. Put shortly: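 Compounds were pinned onto VDR-bla HEK 293T cells together with 1-alpha,25-dihydroxyvitamin D3 at 3 nM final. After 16 h at 37C and 5% CO2 plus the reporter readout, cell viability was measured by CellTiter-Glo luminescence (30 min, room temperature).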
In general terms: Quantitative high-throughput screening tests each substance at several concentrations.

A short description of test [2]: qHTS assay to identify small molecule agonists of the NFkB signaling pathway - cell viability counter screen (AID 1159515; calls by dose curve; also: series mostly up to about 61 µM; nearly all actives have a fitted effect of over 55% in size). Put shortly:
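Viability in NFkB-bla ME-180 cells was measured by CellTiter-Glo luminescence, 30 min room temperature, in wells already treated 5 hr with compounds and read for reporter FRET.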

The nature of test [3]: qHTS assay to identify small molecule agonists of the endoplasmic reticulum stress response signaling pathway (AID 1159516; active = well fitted activation curve with a large enough effect in the signal ratio in the repeat runs, not every such curve was filed as active; the % refers to the signal ratio). Put shortly:
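ER stress element reporter (bla) in HeLa. 1,500 cells/well, overnight attachment; 5 hr compound; 2 hr RT substrate; dual-emission fluorescence.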

The nature of test [4]: qHTS assay to identify small molecule agonists of the endoplasmic reticulum stress response signaling pathway - cell viability counter screen (AID 1159517; calls by dose curve;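 also: HeLa cells carrying an ER stress response element beta-lactamase reporter; series mostly up to about 61 µM; nearly all actives have a fitted effect of over 50% in size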). Put shortly: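 CellTiter-Glo was added to wells already read for beta-lactamase FRET, and luminescence was recorded 30 min later. Cells: ESRE-bla HeLa, 1,500 per well, compound exposure 5 hr at 37 C.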
Test [5] in a line: qHTS assay to identify small molecule antagonists of the retinoid-related orphan receptor gamma (ROR-gamma) signaling pathway - cell viability counter screen (AID 1159520). Also: nearly all actives have a fitted effect of over 50% in size. Put shortly: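 Tet-on ROR gamma CHO cells (1,000/well) were plated 4 hr, given compounds in DMSO for 2 hr at 37 C, then induced with 1 uM final doxycycline for 16 hr. Viability was read as ATP by CellTiter-Glo luminescence after 30 min.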

For test [6], the target named is Nuclear receptor ROR-gamma (Homo sapiens) (UniProt P51449). Kind of test: qHTS assay to identify small molecule antagonists of the retinoid-related orphan receptor gamma (ROR-gamma) signaling pathway (AID 1159521; also: nearly all actives have a fitted effect of over 50% in size; also: potency is read from the fitted curve at half-maximal effect). The procedure, abridged: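 Test compounds were applied to Tet-on RORγ CHO cells 2 h ahead of doxycycline hyclate (1 uM final). Luciferase reporter activity was quantified by luminescence after 16 h at 37 C and 5% CO2.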

Test [7] is described as follows: qHTS assay to identify small molecule agonists of the AP-1 signaling pathway (AID 1159526; calls by dose curve).
For test [8], the target named is Retinoic acid receptor RXR-alpha (Homo sapiens) (UniProt P19793). The experiment in a line: qHTS assay to identify small molecule agonists of the RXR signaling pathway (AID 1159527; calls by dose curve; also: nearly all actives have a fitted effect of over 35% in size). Put shortly: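 Using 9-cis retinoic acid as the reference agonist, chemicals were tested in HEK 293T cells […] for 16 hr; substrate loading lasted 2 hr at room temperature.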
Sequence of Retinoic acid receptor RXR-alpha (Homo sapiens) (P19793 whole entry, looked up): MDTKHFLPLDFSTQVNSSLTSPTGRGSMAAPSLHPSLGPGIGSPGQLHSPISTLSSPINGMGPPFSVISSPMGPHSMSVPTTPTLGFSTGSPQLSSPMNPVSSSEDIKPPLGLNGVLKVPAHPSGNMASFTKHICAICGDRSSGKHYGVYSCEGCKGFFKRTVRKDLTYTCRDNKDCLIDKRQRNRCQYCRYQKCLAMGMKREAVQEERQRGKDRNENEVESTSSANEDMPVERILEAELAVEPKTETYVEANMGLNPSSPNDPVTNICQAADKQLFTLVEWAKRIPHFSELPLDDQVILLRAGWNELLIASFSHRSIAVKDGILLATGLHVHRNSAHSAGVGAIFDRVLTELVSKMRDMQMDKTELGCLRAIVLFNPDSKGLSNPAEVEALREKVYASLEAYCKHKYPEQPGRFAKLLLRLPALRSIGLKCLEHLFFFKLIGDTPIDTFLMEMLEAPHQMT

Test [9] is described as follows: qHTS assay to identify small molecule agonists of the RXR signaling pathway - cell viability counter screen (AID 1159529). Put shortly: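 Compounds dissolved in DMSO were pinned onto HEK 293T cells carrying a beta-lactamase reporter under RXR-alpha control and incubated 16 hr. Cytotoxicity was then quantified by CellTiter-Glo luminescence.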
The nature of test [10]: qHTS assay to identify small molecule antagonists of the retinoid acid receptor (RAR) signaling pathway - cell viability counter screen (AID 1159551). Also: nearly all actives have a fitted effect of over 35% in size. The procedure, abridged: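 Following overnight attachment, C3RL4 reporter cells received DMSO-dissolved compounds and then retinol (1 uM final). Six hours later at 37 C, ATP content was measured by CellTiter-Glo luminescence.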

A short description of test [11]: qHTS assay to identify small molecule antagonists of the estrogen related receptor (ERR) signaling pathway from Tox21 library - cell viability counter screen (AID 1224834). Also: nearly all actives have a fitted effect of over 30% in size. Put shortly: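 Viability readout (CellTiter-Fluor fluorescence, 30 min at 37 C) multiplexed with the ERR assay; cells treated 17.5 h at 37 C with compounds delivered in DMSO.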
A short description of test [12]: qHTS assay to identify small molecule agonists of the AP-1 signaling pathway - cell viability counter screen (AID 1159525; calls by dose curve; also: nearly all actives have a fitted effect of over 55% in size). Put shortly:
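ME-180 AP-1-bla, 2500 cells/well, Opti-MEM + 0.5% dialyzed FBS; overnight 37 °C; cpd 15-pt titration, 5 h 37 °C; CellTiter-Glo 30 min RT; luminescence read; normalised to TOAB and DMSO controls.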

The nature of test [13]: qHTS assay to identify small molecule antagonists of the estrogen related receptor (ERR) signaling pathway - cell viability counter screen (AID 1224818).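 Also: series mostly up to about 46 µM; viability measured after 17.5 h of compound exposure.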 The procedure, abridged: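 Here, ERR cells are plated at 2,000 cells per well, allowed 6 h to attach, and treated with compounds in DMSO for 17.5 h at 37 C. CellTiter-Fluor is then added and fluorescence read after 30 min.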

A short description of test [14]: qHTS assay to identify small molecule antagonists of the estrogen related receptor (ERR) signaling pathway (AID 1224819). The procedure, abridged: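 LOPAC library screened for antagonism as reduced One-Glo luminescence in ERR reporter cells (2,000/well). Compounds were added after 6 h pre-incubation and left 18 h at 37C; reading followed a 30 min room-temperature reagent step.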

Test [15] can be described thus: qHTS assay to identify small molecule agonists of the estrogen related receptor (ERR) signaling pathway (AID 1224820). The procedure, abridged: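 ERR reporter cell line (from NTP), 2,000 cells/well, incubated 6 h before compound addition, then 18 h at 37 C. Luminescence measured 30 min after One-Glo reagent at room temperature.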
Test [16] relates to estrogen-related receptor alpha (ERRalpha) with PGC-1alpha coactivator, human. The experiment in a line: qHTS assay to identify small molecule antagonists of the estrogen related receptor signaling pathway with the pleiotropic PPARgamma coactivator (PGC) (AID 1224821; calls by dose curve). The procedure, abridged:
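PGC/ERR reporter cell line, plated 6 h before compound addition, then exposed 18 h at 37 °C. Luciferase activity read by luminescence 30 min after One-Glo addition; decrease indicates antagonism.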

Test [17] is described as follows: qHTS assay to identify small molecule antagonists of the estrogen related receptor signaling pathway with the pleiotropic PPARgamma coactivator (PGC) cell viability counter screen (AID 1224822; also: series mostly up to about 46 µM). The procedure, abridged:
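qHTS format, DMSO compound stocks pin-transferred onto PGC/ERR cells 6 h after plating; 17.5 h exposure at 37 C, then CellTiter-Fluor fluorescence.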

Test [18] is described as follows: qHTS assay to identify small molecule agonists of the estrogen related receptor signaling pathway with the pleiotropic PPARgamma coactivator (PGC) (AID 1224823). The procedure, abridged: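 PGC/ERR reporter cells seeded 6 h, then exposed to compounds (23 nL in DMSO) for 18 h at 37 C. One-Glo luciferase luminescence read after 30 min at room temperature.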
Test [19] in a line: qHTS assay to identify small molecule antagonists of the retinoic acid receptor (RAR) signaling pathway (AID 1159552; also: nearly all actives have a fitted effect of over 50% in size). Put shortly: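 Test chemicals and DMSO controls were pin-transferred onto C3RL4 cells a day after seeding; retinol (1 uM final) followed at once. Luminescent reporter output was quantified after 6 hr of co-incubation and 30 min with detection reagent.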

Records with an inconclusive call do not appear. Unmarked numbers belong to inactive results. Activity calls are given as the source filed them. Unless noted, calls follow the shape of the dose curve; as a rule, active = well fitted curve in the direction sought with a large enough effect in the repeat runs; inconclusive = weak or mixed curves; inactive = no such curve, though single readings can be large; an effect the other way counts as inactive or inconclusive.

Regarding `CCCCCCC#CC(=O)OC`, the compound was classed as inactive in test [1], in test [2], in test [3], in [4], in test [5] and in [7]. In addition, in test [10], the result was inactive. The Potency entry in test [6], in test [8], in test [9] and in test [11] was “inactive” throughout.

For the compound `Nc1ccn([C@@H]2O[C@H](CO)[C@@H](O)[C@@H]2O)c(=O)n1`, the compound was classed as inactive in test [1], in test [2], in test [3], in test [4], in test [12] and in test [7]. Also, the compound was classed as inactive in [10], in [13], in [14], in test [15], in [16] and in test [17]. For the same compound, in [18], the compound was classed as inactive. For the same compound, the Potency in test [6] was 8.63 µM (active). In addition, the Potency entry in [8], in test [9] and in [11] was “inactive” each time.

Regarding `CN1CC(=O)N/C1=N/C(=O)Nc1cccc(Cl)c1`, the call in test [1], in test [2], in test [3], in test [4], in test [12] and in test [7] was inactive. For the same compound, the call in test [10], in test [13] and in test [17] was inactive. Besides, the Potency entry in test [6], in test [8], in test [9] and in test [11] was “inactive” in each case.

On to `CC[C@H]1OC(=O)[C@H](C)[C@@H](O[C@H]2C[C@@](C)(OC)[C@@H](O)[C@H](C)O2)[C@H](C)[C@@H](O[C@@H]2O[C@H](C)C[C@H](N(C)C)[C@H]2O)[C@](C)(OC)C[C@@H](C)C(=O)[C@H](C)[C@@H](O)[C@]1(C)O`, for which the call in test [1], in test [2], in test [3], in test [4], in test [12] and in test [7] was inactive. Also, in test [10], the outcome was inactive. For the same compound, the Potency entry in test [6], in [8], in test [9] and in test [11] was “inactive” throughout.

For `N[C@@H](CCC(=O)O)C(=O)O`, the outcome in [2], in test [3], in test [4], in test [5], in test [7] and in [10] was inactive. For the same compound, the result in [13] and in [17] was inactive. For the same compound, the Potency entry in test [8], in [9] and in test [11] was “inactive” in each case.

Consider `CC(C)[C@H]1CC[C@@H](C)CC1=O`, for which the call in test [1], in test [2], in [3], in test [4], in [12] and in test [7] was inactive. Further, in test [10], the compound was classed as inactive. The Potency result in test [6], in test [8], in [9] and in [11] was “inactive” throughout.

As for `Cc1ccc(-c2ccccc2C#N)cc1`, the compound was classed as inactive in test [1], in test [2], in test [3], in test [4], in [5] and in test [7]. Further, the outcome in test [10] was inactive. Also, the Potency result in [8], in test [9], in test [19] and in test [11] was “inactive” throughout.

Turning to `CC(C)(C)C(=O)c1ccccc1`, the outcome in test [1], in test [2], in test [3], in [4], in test [12] and in test [7] was inactive. In addition, the call in test [10] was inactive. Moreover, the Potency result in test [6], in test [9] and in test [11] was “inactive” in each case.

As to `CCCCCC(=O)OCCc1ccccc1`, the compound was classed as inactive in test [2], in test [3], in test [4], in [12], in [7] and in test [10]. Moreover, the Potency result in test [6], in test [8], in test [9] and in [11] was “inactive” throughout.

`CC[N+](CC)(CC)CCOc1cccc(OCC[N+](CC)(CC)CC)c1OCC[N+](CC)(CC)CC`: the result in test [1], in [2], in test [3], in test [4], in test [12] and in [7] was inactive. The compound was classed as inactive in test [10], in [13] and in test [17]. For the same compound, the Potency entry in test [6], in test [9] and in [11] was “inactive” throughout.

The values are drawn from PubChem BioAssay (Tox21).
